Test [1] in a line: qHTS for Inhibitors of the Functional Ribonucleoprotein Complex (vRNP) of Lassa (LASV) Arenavirus: LASV Primary Screen - GLuc reporter signal (AID 1347082; calls by dose curve; tested in HEK293 reporter line; also: nearly all actives have a fitted effect of over 60% in size; also: potency is read from the fitted curve at half-maximal effect; as to activity change, negative = inhibition: % is scaled to controls: 0 for no effect and ±100 for the full control effect). (In general: qHTS replaces the single test concentration by a dilution series.)
A short description of test [2]: qHTS for Inhibitors of the Functional Ribonucleoprotein Complex (vRNP) of Lassa (LASV) Arenavirus: Viability assay - alamar blue signal for LASV Primary Screen (AID 1347083; calls by dose curve; tested in HEK293 reporter line; also: nearly all actives have a fitted effect of over 80% in size; also: potency is read from the fitted curve at half-maximal effect).
Test [3] is described as follows: qHTS for Inhibitors of the Functional Ribonucleoprotein Complex (vRNP) of Lymphocytic Choriomeningitis Arenaviruses (LCMV): Viability assay - alamar blue signal for LCMV Primary Screen (AID 1347085; calls by dose curve; tested in HEK293 reporter line; also: nearly all actives have a fitted effect of over 80% in size; also: potency is read from the fitted curve at half-maximal effect).
The target of test [4] is Nucleoprotein (Lymphocytic choriomeningitis virus (strain Armstrong)) (UniProt P09992). The experiment in a line: qHTS for Inhibitors of the Functional Ribonucleoprotein Complex (vRNP) of Lymphocytic Choriomeningitis Arenaviruses (LCMV): LCMV Primary Screen - GLuc reporter signal (AID 1347086). Also: nearly all actives have a fitted effect of over 70% in size. Also: potency is read from the fitted curve at half-maximal effect. As to activity change, negative = inhibition: % is scaled to controls: 0 for no effect and ±100 for the full control effect.
In test [5] the target is Nuclear receptor subfamily 1 group I member 3 (Homo sapiens) (UniProt Q14994). Description: Primary qHTS for antagonist of constitutive androstane receptor (CAR) against the NCATS DSHEA and TCM libraries (AID 1794836; active = well fitted curve in the direction sought with a large enough effect; an effect the other way counts as inactive or inconclusive;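 also: HepG2 cells stably expressing hCAR with CYP2B6 luciferase reporter stimulated by CITCO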). The essentials:
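HepG2-CYP2B6-hCAR cells, attached 5 h, given compounds plus CITCO agonist […], incubated 24 h at 37 C. Luciferase luminescence read, multiplexed with CellTiter-Fluor viability (Ex/Em 405/540 nm).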

Test [6] is described as follows: KB-8-5-11 P-gp reporter qHTS against the NCATS DSHEA and TCM libraries (AID 1919977; active = well fitted curve in the direction sought with a large enough effect; an effect the other way counts as inactive or inconclusive; also: 0% is about no effect). The gist of the method:
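P-gp-overexpressing KB-8-5-11 cells (500/well) were plated in colchicine-free DMEM with 10% FBS, attached ~4 h, then exposed to substance titrations for ~72 h at 37C. Viability was read by CellTiter-Glo luminescence.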

Test [7] can be described thus: Primary qHTS to identify inhibitors of SARS-CoV-2 cell entry (AID 1645846). Also: nearly all actives have a fitted effect of over 45% in size. Also: potency is read from the fitted curve at half-maximal effect. Particulars: activity change, negative = inhibition: at 57.1 µM (top of the series) unless noted. The essentials: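 Luminescence readout (Bright-Glo luciferase) 48 h after pseudoparticle addition. HEK293-ACE2 cells, 1500/well; compound pre-incubation 1 h; Normalized to spike PP and bald PP.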

A short description of test [8]: qHTS profiling of the MIPE4 collection as inhibitors of Plasmodium falciparum (DD2) proliferation (AID 743345; call rule not given here). Conditions: P. falciparum Dd2 in erythrocytes, SYBR Green DNA, 72 h; at 28.5 µM (top of the series) unless noted. The essentials: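 Erythrocytes infected with P. falciparum (0.3% parasitemia, 2.5% hematocrit) incubated with compounds 72 h at 37 C, 5% CO2. Lysis with saponin/Triton buffer containing SYBR Green I, overnight at room temperature in the dark; DNA fluorescence (485/535 nm) normalised to 0.29 uM artemisinin and DMSO.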

The nature of test [9]: Inducers of the Endoplasmic Reticulum Stress Response (ERSR) in human glioma: Validation (AID 504836; active = well fitted curve in the direction sought with a large enough effect; an effect the other way counts as inactive or inconclusive; also: 0% is about no effect). The gist of the method: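 Stably transfected U87-MG glioma cells carrying a GRP78-based luciferase sensor; 16 h compound incubation. Luminescence end-point read 10 min after Bright-Glo addition at room temperature.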
Test [10] is described as follows: Cytotoxicity counterscreen for inhibitors of SARS-CoV-2 cell entry (AID 1645845). Also: % is scaled to controls: 0 for no effect and ±100 for the full control effect; nearly all actives have a fitted effect of over 50% in size. The gist of the method: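 HEK293-ACE2 cells (Expi293F stably expressing human ACE2) seeded overnight, then compound for 1 h plus 48 h at 37C. Viability as ATP content by luminescence; normalized to wells with cells and media-only wells.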
Test [11] addresses Cytochrome P450 3A4 (Homo sapiens) (UniProt P08684). Description: qHTS Assay for Inhibitors and Substrates of Cytochrome P450 3A4 (AID 884; active = well fitted curve in the direction sought with a large enough effect; an effect the other way counts as inactive or inconclusive; also: nearly all actives have a fitted effect of over 50% in size; also: potency is read from the fitted curve at half-maximal effect; as to activity change, negative = inhibition: % is scaled to controls: 0 for no effect and ±100 for the full control effect). The gist of the method: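 20 nM human CYP3A4 with 25 uM Luciferin-PPXE (at KM) in 200 mM KPO4, preincubated 10 min with compound; NADPH regeneration started a 60 min RT reaction. Luciferin detected by luminescence, normalized to 57 uM ketoconazole as full inhibition.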

For test [12] the target is unchanged. Description: qHTS Assay for Activators of Cytochrome P450 3A4 (AID 885; active = well fitted curve in the direction sought with a large enough effect; an effect the other way counts as inactive or inconclusive; also: nearly all actives have a fitted effect of over 65% in size). The gist of the method:
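20nM CYP3A4 + 25uM Luciferin-PPXE (=KM), 200mM KPO4; cpd 10 min RT; NADPH regen, 60 min RT; stop w/ detection buffer, 20 min; luminescence. Normalized to 57 uM ketoconazole.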

Test [13] addresses Alpha-galactosidase (Coffea arabica) (UniProt Q42656). Description: Counterscreen for Glucocerebrosidase Inhibitors: qHTS Assay for Coffee Bean alpha-Galactosidase at pH 4.5 (AID 957; active = well fitted curve in the direction sought with a large enough effect; an effect the other way counts as inactive or inconclusive;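 also: plate controls were enzyme alone for no effect and no enzyme for full effect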). The gist of the method:
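Green coffee bean enzyme (2 nM final) was incubated with compounds (0.7 nM to 77 uM) and 4-methylumbelliferyl alpha-D-galactopyranoside (80 uM final) in 50 mM citric acid, 0.005% Tween-20, pH 4.5, 20 min at room temperature; AC50 from Hill fits.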

For test [14] the target is unchanged. The experiment in a line: Counterscreen for Glucocerebrosidase Inhibitors: qHTS Assay for Coffee Bean alpha-Galactosidase at pH 5.9 (AID 998; active = well fitted curve in the direction sought with a large enough effect; an effect the other way counts as inactive or inconclusive;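 also: plate controls were uninhibited enzyme for no effect and no-enzyme basal signal for full effect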). The gist of the method: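 Green coffee bean enzyme (2 nM) with 4-methylumbelliferyl alpha-D-galactopyranoside (80 uM) in 50 mM citric acid, 0.005% Tween-20, pH 5.9, 20 min at room temperature; compounds 0.7 nM–77 uM. Stopped at pH 10, fluorescence Ex365/Em440; Hill-fit AC50.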
(In general: Counterscreens check selectivity or assay interference.)

A short description of test [15]: Validation screen for inhibitors of Lassa infection (AID 463096). Also: % is scaled to controls: 0 for no effect and ±100 for the full control effect.
Test [16] addresses M-phase phosphoprotein 8 (Homo sapiens) (UniProt Q99549). Description: qHTS Validation Assay for Inhibitors for MPP8 Chromodomain Interactions with Methylated Histone Tails (AID 488949; active = well fitted curve in the direction sought with a large enough effect; an effect the other way counts as inactive or inconclusive; also: potency is read from the fitted curve at half-maximal effect; nearly all actives have a fitted effect of over 55% in size). The essentials: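 MPP8 (50 nM) was preincubated with biotinylated H3(1-18)K9me3 peptide (50 nM) in PBS pH 7.4, 0.01% Tween-20 for 30 min at room temperature, then with compounds for 30 min; binding was detected by AlphaScreen.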

A short description of test [17]: qHTS assay for small molecule agonists of the antioxidant response element (ARE) signaling pathway (AID 651741; active = well fitted activation curve with a large enough effect in the signal ratio; the % refers to the signal ratio; also: potency is read from the fitted curve at half-maximal effect). The gist of the method:
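HepG2 ARE-bla cells plated at 2,000 cells/well and incubated 5 h at 37 C/5% CO2 received 23 nL compound in DMSO. After 16 h at 37 C, LiveBLAzer B/G FRET substrate was applied for 2 h at room temperature and fluorescence read.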

Where “and” joins values, the source holds several entries; their conditions need not be identical. Identical values can stand only once. Records with an inconclusive call do not appear. Calls of active or inactive are those of the source. Unless noted, calls follow the shape of the full dose curve.

Chain of Nucleoprotein (Lymphocytic choriomeningitis virus (strain Armstrong)) (P09992 whole entry, looked up): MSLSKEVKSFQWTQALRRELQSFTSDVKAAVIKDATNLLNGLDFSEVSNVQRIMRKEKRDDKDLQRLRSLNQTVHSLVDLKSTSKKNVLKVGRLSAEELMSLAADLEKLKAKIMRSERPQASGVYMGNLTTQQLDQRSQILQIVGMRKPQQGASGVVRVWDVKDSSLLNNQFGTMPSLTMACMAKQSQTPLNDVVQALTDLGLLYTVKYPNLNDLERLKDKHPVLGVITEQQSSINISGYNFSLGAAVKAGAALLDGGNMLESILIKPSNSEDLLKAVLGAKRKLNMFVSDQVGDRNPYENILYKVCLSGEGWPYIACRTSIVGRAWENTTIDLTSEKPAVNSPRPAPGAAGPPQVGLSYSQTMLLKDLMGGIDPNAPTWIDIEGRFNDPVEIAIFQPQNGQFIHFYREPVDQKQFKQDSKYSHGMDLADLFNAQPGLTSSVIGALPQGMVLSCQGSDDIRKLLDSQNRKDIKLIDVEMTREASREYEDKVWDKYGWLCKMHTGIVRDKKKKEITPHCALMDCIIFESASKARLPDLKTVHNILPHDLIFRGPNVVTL
Chain of Alpha-galactosidase (Coffea arabica) (Q42656 whole entry, looked up): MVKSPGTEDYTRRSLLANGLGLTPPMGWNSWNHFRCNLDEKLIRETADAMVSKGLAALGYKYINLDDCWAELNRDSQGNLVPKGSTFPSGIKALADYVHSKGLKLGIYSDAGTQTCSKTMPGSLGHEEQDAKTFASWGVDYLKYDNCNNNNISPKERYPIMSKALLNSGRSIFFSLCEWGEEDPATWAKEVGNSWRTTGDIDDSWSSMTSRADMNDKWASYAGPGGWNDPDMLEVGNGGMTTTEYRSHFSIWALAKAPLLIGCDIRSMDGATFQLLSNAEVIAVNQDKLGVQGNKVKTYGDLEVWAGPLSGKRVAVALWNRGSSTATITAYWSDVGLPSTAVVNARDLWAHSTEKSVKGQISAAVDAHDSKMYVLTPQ
Chain of M-phase phosphoprotein 8 (Homo sapiens) (Q99549 whole entry, looked up): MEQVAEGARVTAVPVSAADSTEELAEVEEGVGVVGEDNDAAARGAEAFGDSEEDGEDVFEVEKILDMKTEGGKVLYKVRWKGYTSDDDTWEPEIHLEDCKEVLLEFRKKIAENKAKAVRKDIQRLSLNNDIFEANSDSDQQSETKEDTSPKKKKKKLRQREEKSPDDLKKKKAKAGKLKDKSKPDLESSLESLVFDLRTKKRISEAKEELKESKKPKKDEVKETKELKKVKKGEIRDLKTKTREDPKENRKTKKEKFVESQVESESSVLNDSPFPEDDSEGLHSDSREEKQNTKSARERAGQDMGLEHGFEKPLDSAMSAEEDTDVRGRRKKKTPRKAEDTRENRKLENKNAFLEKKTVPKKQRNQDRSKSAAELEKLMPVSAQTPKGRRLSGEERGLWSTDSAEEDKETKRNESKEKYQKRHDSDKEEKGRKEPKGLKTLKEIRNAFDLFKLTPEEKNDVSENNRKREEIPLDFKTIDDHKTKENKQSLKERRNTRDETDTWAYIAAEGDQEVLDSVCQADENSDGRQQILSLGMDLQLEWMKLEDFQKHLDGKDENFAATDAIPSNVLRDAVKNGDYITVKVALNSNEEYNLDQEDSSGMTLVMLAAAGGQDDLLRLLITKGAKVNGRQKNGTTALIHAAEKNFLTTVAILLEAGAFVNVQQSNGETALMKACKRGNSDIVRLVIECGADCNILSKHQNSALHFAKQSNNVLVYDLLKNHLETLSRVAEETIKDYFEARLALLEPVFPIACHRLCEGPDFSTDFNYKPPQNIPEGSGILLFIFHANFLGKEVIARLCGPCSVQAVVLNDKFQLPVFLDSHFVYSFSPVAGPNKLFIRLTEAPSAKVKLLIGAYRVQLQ
Chain of Cytochrome P450 3A4 (Homo sapiens) (P08684 whole entry, looked up): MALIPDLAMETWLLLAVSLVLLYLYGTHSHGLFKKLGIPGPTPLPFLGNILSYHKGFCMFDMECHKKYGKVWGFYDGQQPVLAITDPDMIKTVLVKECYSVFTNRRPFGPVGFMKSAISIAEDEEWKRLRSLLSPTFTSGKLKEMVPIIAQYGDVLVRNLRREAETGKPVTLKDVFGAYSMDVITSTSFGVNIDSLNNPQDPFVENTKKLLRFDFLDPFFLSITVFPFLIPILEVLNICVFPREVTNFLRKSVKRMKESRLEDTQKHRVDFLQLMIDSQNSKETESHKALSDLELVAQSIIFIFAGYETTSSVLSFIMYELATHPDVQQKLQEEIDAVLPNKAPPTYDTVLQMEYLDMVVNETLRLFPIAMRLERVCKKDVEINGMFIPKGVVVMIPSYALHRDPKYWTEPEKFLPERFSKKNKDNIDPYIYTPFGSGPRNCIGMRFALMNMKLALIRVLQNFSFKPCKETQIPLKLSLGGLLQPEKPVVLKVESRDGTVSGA
Chain of Nuclear receptor subfamily 1 group I member 3 (Homo sapiens) (Q14994 whole entry, looked up): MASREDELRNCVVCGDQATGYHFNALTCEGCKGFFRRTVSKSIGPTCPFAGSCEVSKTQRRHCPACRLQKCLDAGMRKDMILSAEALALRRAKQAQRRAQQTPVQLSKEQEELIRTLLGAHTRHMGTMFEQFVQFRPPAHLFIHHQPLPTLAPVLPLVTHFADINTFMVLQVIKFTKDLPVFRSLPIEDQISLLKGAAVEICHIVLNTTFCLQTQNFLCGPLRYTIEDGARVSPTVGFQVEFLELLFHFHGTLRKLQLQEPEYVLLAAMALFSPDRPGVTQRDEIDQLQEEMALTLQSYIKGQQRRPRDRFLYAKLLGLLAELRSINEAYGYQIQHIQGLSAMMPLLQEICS

In the case of `COc1ccc(C(C)=O)c(O)c1`, the Potency entry in [1], in [2], in [3], in test [4] and in [5] was “inactive” throughout. In addition, the result in [6] was inactive.

For the compound `CN1CCN(Cc2ccc(NC(=O)Nc3ccc(Oc4cc(NC(=O)C5CC5)ncn4)cc3)cc2C(F)(F)F)CC1`, the Potency in test [1] is 2430 nM (active); in test [2], 1530 nM (active); in test [3] it was 968 nM (active); in test [4] it was 1720 nM (active); in test [7] it was 1000 nM (active).

For the compound `CC(C)C[C@H](NC(=O)[C@@H](NC(=O)c1cccc(-c2ccccc2)n1)[C@@H](C)O)B(O)O`, the Potency in test [1] is 685 nM (active); in test [2], 544 nM (active); in test [3] it was 1090 nM (active); in test [4] it was 1090 nM (active). For the same compound, the activity change, negative = inhibition in [7] is -97.4% [at 27.1 µM].

In the case of `Cc1ccc(C(=O)N(CCCN)[C@@H](c2oc3cc(Cl)ccc3c(=O)c2Cc2ccccc2)C(C)C)cc1`, the Potency result in [1], in test [2], in [3] and in test [4] was “inactive” in each case. In addition, in test [7], the activity change, negative = inhibition is -98.4%.

On to `CCN1CCN(c2ccc(Nc3cc(N(C)C(=O)Nc4c(Cl)c(OC)cc(OC)c4Cl)ncn3)cc2)CC1`, for which the Potency result in [1], in test [2], in test [3], in [4] and in [7] was “inactive” throughout.

With `CCn1nnc2c(N3CCOCC3)nc(-c3ccc(NC(=O)Nc4ccc(C(=O)N5CCN(C)CC5)cc4)cc3)nc21`, the Potency in test [1] is 54.4 nM (active); in test [2], 24.3 nM (active); in test [3], 30.6 nM (active); in test [4] it was 38.5 nM (active). Further, in [7], the activity change, negative = inhibition is -84.5%.

The compound `CC[C@H](CC#N)OC(=O)N[C@@H](C)c1cccc(NC(=O)Nc2ccc(-c3cnco3)c(OC)c2)c1` displayed a parasite growth remaining, % of DMSO control (lower = more inhibition) in [8] of 66.9%. Moreover, the Potency was 1530 nM (active) in [1], 769 nM (active) in test [2], 968 nM (active) in test [3] and 769 nM (active) in test [4]. Moreover, the activity change, negative = inhibition in [7] is -97.5%.

On to `C=CC(=O)N1CCc2ccc(-n3c(=O)ccc4cnc5ccc(-c6cnn(C)c6)cc5c43)cc21`, for which the Potency entry in test [1], in test [2], in test [3] and in test [4] was “inactive” throughout. In addition, the Potency in test [7] is 3550 nM (active).

For `COc1cc(SC)ccc1C(=O)N1CCC(Cc2ccccc2)CC1`, the compound was called inactive in test [9]. The Potency entry in test [1], in [2], in test [3], in [4] and in test [10] was “inactive” in each case.

Take `O=C(CO)N1CCC(c2[nH]nc(-c3ccc(Cl)cc3)c2-c2ccncn2)CC1`: the Potency entry in [1], in test [2], in test [3] and in [4] was “inactive” throughout. In [7], the activity change, negative = inhibition is -14.2%.

In the case of `O=[N+]([O-])c1ccc(Nc2ccccc2-c2ccccc2)c2nonc12`, the Potency result in test [1], in test [2], in test [3] and in test [4] was “inactive” in each case. Besides, the Potency in [7] was 7940 nM (active).

On to `CC(C)COC(=O)c1ccccc1C(=O)OCC(C)C`, for which the Potency entry in [11], in [1], in test [2], in test [3] and in test [4] was “inactive” each time.

For the compound `C[C@H]1[C@@H](OC(=O)CCC(=O)O)O[C@@H]2O[C@@]3(C)CC[C@@H]4[C@H](C)CC[C@@H]1[C@@]24OO3`, the Potency was 9680 nM (active) in [1]; 5440 nM (active) in test [2]; 5440 nM (active) in test [3]; 3060 nM (active) in [4]; 3160 nM (active) in [7].

As for `N#C/C(=C\c1ccc(O)c(O)c1)C(=O)NCCCNC(=O)/C(C#N)=C/c1ccc(O)c(O)c1`, the Potency in [11] is 2000 nM (active); in [16], 316 nM (active) and 2.12 µM (active). The Potency entry in test [12], in test [15], in test [1], in test [2], in test [3] and in [4] was “inactive” in each case. Moreover, the outcome in test [13], in test [14] and in [9] was inactive.

Consider `Nc1ncnc2c1c(-c1cnc3[nH]ccc3c1)nn2C1CCCC1`, for which the Potency in test [1] was 6850 nM (active); in test [2] it was 1720 nM (active); in test [3], 2170 nM (active); in test [4], 6110 nM (active); in test [7], 10000 nM (active).

Consider `Oc1ccccc1O`, for which the Potency entry in test [12], in test [15], in test [1], in [2], in test [3] and in test [4] was “inactive” throughout. The result in [13], in [14] and in test [9] was inactive. Besides, the Potency in test [16] was 79.4 µM (active); in test [17], 29800 nM (active).

Take `O=C1c2ccccc2-[n+]2ccc3c([nH]c4ccccc43)c21`: the Potency in test [1] was 4850 nM (active); in test [2], 4320 nM (active); in [3], 6110 nM (active); in test [4], 3060 nM (active); in test [7], 1260 nM (active).

As to `Cc1csc(-c2nnc(Nc3ccc(Oc4ncccc4-c4ccnc(N)n4)cc3)c3ccccc23)c1`, the Potency entry in test [1] and in test [4] was “inactive” throughout. Besides, the Potency in test [2] is 6850 nM (active); in test [3], 19300 nM (active); in [7], 15800 nM (active).

Take `Cc1nc(C(=O)NCC(=O)O)c(O)c2ccc(Oc3ccccc3)cc12`: the Potency result in test [1], in test [2], in test [3] and in test [4] was “inactive” each time. For the same compound, the activity change, negative = inhibition in test [7] was -9.8%.

Regarding `Cn1cnc(-c2cc3nccc(Oc4ccc(NC(=S)NC(=O)Cc5ccccc5)cc4F)c3s2)c1`, the Potency result in [1], in test [2], in test [3] and in test [4] was “inactive” throughout. Further, the Potency in test [7] was 8910 nM (active).

The values above are taken from PubChem BioAssay (NCATS).
